This test concerns Plasmodium falciparum. Kind of test: Plasmodium falciparum sporozoite viability assay. The format is functional, organism-based. Also noted: scale not given: in the data most compounds retested in dose-response had high values.

Where “and” joins values, the source holds several entries; their conditions need not be identical. Identical values can stand only once. Among all 34,000 compounds or so, about 290 (0.85%) showed an effect of 50% or more. Shown is part of a subset that was picked to be rich in strong results.

As to `CCn1cc(NC(=O)NCCN2CCCc3ccccc32)cn1`, the “Percent Effect” value is -384.2%. The same measure, in the same setting: with `COCCc1noc(CN2CCCC2Cn2nc(C)nc2C)n1` (configuration not stated) the figure was 16.37%. As for `Oc1nnc(-c2cccs2)c2sc(N3CCCCC3)nc12`, where the note is “10 mM as filed; unlikely as a test dose”, the “Percent Effect” value was 6.59% and -1.953%.

As for `CC(C)c1cc(C(=O)NCCn2nc3ccccn3c2=O)n[nH]1`, the “Percent Effect” value is recorded as -7.561%. On to `Cc1cc(C(=O)O)cc(S(=O)(=O)Nc2ccc3c(c2)OCCCO3)c1C`, for which the “Percent Effect” value (10 mM as filed; unlikely as a test dose) was 3.546% and -0.5757% and 17.55%. Same read-out and setting: the result for `Cc1nnc2n1CCN(C(=O)c1cc(C)n(-c3ccccc3)c1C)C2` reads 80.6% and 90.57% and 75.3%.

Take `COCCN(C(=O)c1cnccn1)c1nc2c(s1)CCc1c-2cnn1C`: the “Percent Effect” value was determined as -10.14%. Take `CC(C)c1nc2cc(NC(=O)c3n[nH]c4c3CCC4)ccc2n1C`: the “Percent Effect” value (10 mM as filed; unlikely as a test dose) was 73.89% and 87.21%. Still for that read-out and setting: the result for `CN1CCOC(C(=O)Nc2ccc3c(c2)nc(C2CC2)n3C)C1` (configuration not stated) reads -13.44% and -13.85%. Regarding `Cc1ccc(C(=O)NCC(O)c2cccc(F)c2)c(=O)[nH]1` (configuration not stated), the “Percent Effect” value was -4.578%. Still for that read-out and setting: with `COc1ccc(CC(=O)N2CCCC(n3cccn3)C2)cc1F` (configuration not stated) the figure was 5.192%. Regarding `CCOCC1CN(C(=O)c2cscn2)Cc2cnn(CC3CC3)c21` (configuration not stated), the “Percent Effect” value is 11.53%. With `Cn1cnc2c1CCN(c1ccnc(-c3ccccc3)n1)C2`, the “Percent Effect” value (10 mM as filed; unlikely as a test dose) was 23.08% and 36.96% and 19.93%. `O=C(c1[nH]nc(C2CC2)c1Cl)N1CCN(C2CC2)CC1`: the “Percent Effect” value (10 mM as filed; unlikely as a test dose) is -13.62% and -21.71%. Take `CN(Cc1ccncc1)C1CC2(CCN(Cc3ccccn3)CC2)C1`: the “Percent Effect” value is reported as -12.29%. Same read-out and setting: the result for `Cc1cc(OCC(O)c2nc3c([nH]2)CC(C)(C)CNC3=O)ccc1Cl` (configuration not stated) reads 5.403%; that for `COc1ccc2cc(C(=O)N3CCCC3Cn3cc(C)cn3)[nH]c2c1` (configuration not stated), -1.066%. As for `CN(Cc1nccn1C)c1ccc(-c2nccn2C)nn1`, the “Percent Effect” value (10 mM as filed; unlikely as a test dose) is -4.7% and -1.79%. As for `CO[C@H]1C[C@@H](O)C12CCN(C(=O)CCCOc1ccccc1)CC2`, the “Percent Effect” value (10 mM as filed; unlikely as a test dose) is 88.4% and 94.39%. The same measure, in the same setting: the result for `CN1CC2(CCCN(Cc3nnc(-c4ccco4)o3)CC2)OC1=O` (configuration not stated) reads -3.132% and -3.886%; that for `COCCOc1ccc(F)cc1NCc1nc2ccccc2n1C`, 8.05% and -7.699% and 5.859%.

Consider `O=C(Nc1cc(C2CCOCC2)[nH]n1)c1cscn1`, for which the “Percent Effect” value stood at 17.19%. Take `CCc1cnc(N2CCc3cc(C(=O)NC)c(N(C)C)nc3CC2)nc1.O=C(O)C(F)(F)F`: the “Percent Effect” value is on record as 0.8439%. The same measure, in the same setting: the result for `Cc1cc2cc(C(=O)N[C@@H]3CC[C@@H](N4CCNC(=O)C4)[C@@H]3O)ccc2o1` reads -1.506%.

For the compound `CCn1cnnc1C1CCN(C(=O)CCCOc2ccccc2)CC1`, where the note is “10 mM as filed; unlikely as a test dose”, the “Percent Effect” value was 42.92% and 40.5% and 58.13%. As to `Cn1nc(CNC(=O)c2ccc(OC(F)(F)F)cc2)c2c1CCOC2`, the “Percent Effect” value is reported as -1.164%. Same read-out and setting: the result for `COC(=O)Nc1ccc(CNc2cncc(-n3cccn3)n2)cc1` reads -0.1023%.

`Cc1noc(CN(CCc2ccco2)Cc2cccc(C#N)c2)n1`: the “Percent Effect” value (10 mM as filed; unlikely as a test dose) was -11.78% and -9.281%.

Regarding `COc1ncccc1CN1CCc2[nH]nc(C(=O)N(C)C)c2C1`, the “Percent Effect” value is given as 10.07%. On the same count and under the same terms, with `CC(=O)N1CCOC(c2c(C(=O)NCCN(C)C)sc3ccccc23)C1` (configuration not stated) the figure was 3.684%; with `CC(=O)NC1CCCN(C(=O)NCc2cccnc2N(C)C)C1` (configuration not stated), -28.43%. For the compound `Cc1cccc(Nc2nccnc2C2CCCN(CC(=O)N(C)C)C2)n1` (configuration not stated), the “Percent Effect” value was 4.997%. Still for that read-out and setting: the result for `COCCC(=O)N1CC[C@@H](N(C)C)[C@@H]1Cc1ccccc1` reads -9.112%; that for `COCC(=O)N1CCOC(c2cccc(-c3cncnc3)n2)C1` (configuration not stated), 0.9327%. The same measure, in the same setting: the result for `Cc1cccc(CN2CCCn3c(nnc3CN3CCCC3=O)C2)n1.O=C(O)C(F)(F)F` reads -1.313%; that for `Cc1cnn(CC2CN(Cc3ccccn3)CCO2)c1` (configuration not stated), -1.077%; that for `Cl.Clc1ccccc1CN1CCc2nc(C3CCCNC3)ncc2C1` (configuration not stated), 2.109%. Take `O=C(c1cc(=O)c(OCc2ccccc2)co1)N1CCSCC1`: the “Percent Effect” value is given as -8.629%.

For `O=C(c1ccc(-c2cccc3c2CCNC3)o1)N1CCCCC1`, the “Percent Effect” value is reported as -26%. The same measure, in the same setting: with `Cn1cnc(-c2cc(C(=O)N3CCOCC3)c3ccccn23)c1` the figure was -1.371%; with `CCc1nnc(CN2CCOC(Cn3cccn3)C2)o1` (configuration not stated), 11.86%. For the compound `CN(C)CC1CSCCCN1C(=O)c1ccc(-c2ccccc2)cc1` (configuration not stated), the “Percent Effect” value is 11.37%. Still for that read-out and setting: the result for `Cn1ccc(C(=O)NCc2cccc(CN3CCCC3)c2)cc1=O` reads 11.38%; that for `CCOCC1CCCN(C(=O)NCc2ccc(-c3ccn[nH]3)cc2)C1` (configuration not stated), 14.81%. Consider `O=C(C1CCOCC1)N1CC[C@@H](O)[C@@H]1Cc1ccccc1`, for which the “Percent Effect” value stood at -0.722%. With `Cc1cnc(N(C)Cc2cnc3ccccc3n2)nc1N(C)C`, the “Percent Effect” value (10 mM as filed; unlikely as a test dose) was 42.78% and 58%. For the compound `Cc1csc(NC(=O)[C@@H]2C[C@H]3[C@H](CCN3c3ncccn3)O2)n1.O=C(O)C(F)(F)F`, the “Percent Effect” value is listed as 2.312%. Same read-out and setting: with `Cc1nc(C)c(CNC(=O)N2CCc3ccccc3C2CO)s1` (configuration not stated) the figure was -12.91%; with `COc1ccc(CN2CCO[C@H]3CN(C(=O)C4CC4)CC[C@H]3C2=O)cc1`, -7.815%. On to `Cc1cc(C)n(C2CCN(Cc3nc4ccccc4n3C)CC2)n1`, for which the “Percent Effect” value is 1.623%. Consider `CCC(=O)N1CCC(Cc2ccccc2-c2cccc(C)c2)(C(N)=O)C1` (configuration not stated), for which the “Percent Effect” value came out at 2.181%. Regarding `Cc1nnc2n1CCN(C(=O)c1cc(C)n(-c3ccccn3)c1C)C2`, for the setting “10 mM as filed; unlikely as a test dose”, the “Percent Effect” value is -4.516% and -0.613% and 8.394%.

`Cc1csc2c(N3CCC(NCCCC4CCOC4)CC3)ncnc12` (configuration not stated): the “Percent Effect” value is 2.368%. Still for that read-out and setting: with `CC(C)N(Cc1nc(-c2cccs2)no1)CC1CCC(=O)N1` (configuration not stated) the figure was 3.846%.

With `CN1CCC(c2cccc(-c3cccc(C(=O)O)c3)n2)CC1`, the “Percent Effect” value is 10.86%. Same read-out and setting: the result for `CC(=O)NCCC(=O)NCc1cc(Br)ccc1OC(F)F` reads -22.55%; that for `Cc1nccn1C1CCCN(C(=O)Cc2cn3ccccc3n2)C1` (configuration not stated), 3.916%. With `CCC(=O)N1CCCC1(C)c1nc(C)no1` (configuration not stated), the “Percent Effect” value is 15.01%. Still for that read-out and setting: the result for `Cc1cccc(NC(=O)[C@@H]2CCCN2Cc2ccc(C#N)cc2F)n1` reads -15.69%; that for `Cc1ccc(CCNC(=O)Nc2cc(C(F)(F)F)c[nH]c2=O)o1`, -6.166%; that for `CCc1nc(CC(=O)N2CCCCC2Cn2cccn2)cs1` (configuration not stated), 3.352%.

For the compound `CN(C)c1ncc(-c2ccc(C(N)=O)cc2)c(C2CNCCO2)n1` (configuration not stated), the “Percent Effect” value came to -5.327%. Still for that read-out and setting: the result for `NC(=O)Cn1cc(NC(=O)N2CCCC(O)C2)cn1` (configuration not stated) reads 9.794%; that for `COc1c(C2CCCN2C(=O)c2ccc3c(c2)OCO3)c(C)nn1C` (configuration not stated), 6.2%. Consider `CC(C)(C)n1ncc2c1CCCC2NCc1cccc2c1OCCO2` (configuration not stated), for which, under “10 mM as filed; unlikely as a test dose”, the “Percent Effect” value was 39.28% and 33.56% and 65.68%. Still for that read-out and setting: the result for `CC(C)c1nc2c(n1C)CCN(Cc1nc(-c3cccs3)no1)C2` reads 44.7% and 61.16% and 58.76%; that for `Cc1ccccc1OCCCC(=O)NCC1CN(C)CCO1` (configuration not stated), 6.067% and -2.638% and -0.6996%.

`Cc1noc(C2CCN(C(=O)Nc3ccc(N(C)C)nc3)CC2)n1`: the “Percent Effect” value (10 mM as filed; unlikely as a test dose) was 63.01% and 33.92% and 30.08%. Turning to `O=C(O)C(F)(F)F.O=C(c1ccsc1)N1C[C@@H]2CCN(c3cccnc3)C[C@@H]2C1`, the “Percent Effect” value is listed as 9.933%. In the case of `CC(C)Nc1nc(O)cc(C2CC(=O)N(Cc3ccccn3)C2)n1.Cl` (configuration not stated), the “Percent Effect” value was found to be 10.31%. On the same count and under the same terms, the result for `Cc1cc(C)c(S(=O)(=O)NCCC(=O)NCc2ccoc2)c(C)c1` reads -16.91%; that for `O=C(Nc1cc(C2CCOCC2)[nH]n1)c1cc[nH]n1`, -6.094%; that for `CN(C)C(=O)CS(=O)(=O)Cc1cc(Cl)c2c(c1)OCCO2`, 4.247%. On to `Cc1c(F)cc(C(=O)O)cc1S(=O)(=O)Nc1ccc2c(c1)OCCO2`, for which the “Percent Effect” value (10 mM as filed; unlikely as a test dose) was 59.81% and 58.05% and 66.51%. On to `CCCc1cc(NC(=O)c2cc(N3CCNC3=O)c(F)cc2F)n[nH]1`, for which the “Percent Effect” value is -27.19%.

In the case of `CC(C)c1nc2c(n1C)CCN(Cc1nc(-c3ccoc3)no1)C2`, for the setting “10 mM as filed; unlikely as a test dose”, the “Percent Effect” value was 83.83% and 76.55% and 70.15%.

As for `CN1CCOC(C(=O)Nc2ccc3c(c2)nc(C(C)(C)C)n3C)C1` (configuration not stated), the “Percent Effect” value (10 mM as filed; unlikely as a test dose) was 104.1% and 105.2%.

As to `CC/N=c1\nc(NCC)nc2n1C(O)(Nc1cccc(C)c1C)CS2` (configuration not stated), for the setting “10 mM as filed; unlikely as a test dose”, the “Percent Effect” value was -13.62% and 2.28%. In the case of `O=C(Cn1cnc2cc3c(cc21)OCCCO3)NC1CCCCC1`, the “Percent Effect” value (10 mM as filed; unlikely as a test dose) was 58.19% and 56.08% and 47.01%. As for `O=C(CCn1cccn1)NS(=O)(=O)N1CCCc2ccccc21`, under “10 mM as filed; unlikely as a test dose”, the “Percent Effect” value is 88.08% and 94.17% and 83.19%. Turning to `O=c1[nH]c(CCN2CCCC2Cn2cncn2)nc2ccccc12` (configuration not stated), the “Percent Effect” value amounted to 9.596%. The same measure, in the same setting: the result for `CC1=N[C@@]2(CC[C@@H]3CN(C(=O)NCCc4ccccc4)C[C@@H]32)C(=O)N1` reads 2.735%.

Turning to `CCc1nccn1C1CCCN(C(=O)CCOCC(F)(F)F)C1` (configuration not stated), the “Percent Effect” value (10 mM as filed; unlikely as a test dose) was 0.2657% and 18.61% and -4.801%. For `Cc1cc(CN2CCN(C(=O)CCCc3nc(C(C)C)no3)CC2)on1`, the “Percent Effect” value is given as 13.41%. On to `COCCCN1Cc2cccc(NC(=O)c3cc(F)cc(F)c3)c2C1`, for which the “Percent Effect” value (10 mM as filed; unlikely as a test dose) was -15.93% and -21.99% and -27.51%.

As to `Cc1ncc2c(n1)CN(Cc1nnc(-c3occc3C)o1)CC2`, where the note is “10 mM as filed; unlikely as a test dose”, the “Percent Effect” value is 65.26% and 48.37% and 69.52%.

`c1ccc(-c2ccc(CN3CCOC(Cn4cncn4)C3)cc2)cc1` (configuration not stated): the “Percent Effect” value is -3.122%.

Take `CCCn1cc(C(=O)N2CCOC(c3nc(-c4cccs4)no3)C2)cn1` (configuration not stated): the “Percent Effect” value (10 mM as filed; unlikely as a test dose) was 42.39% and 34.52% and 29.79%.

Take `COCCS(=O)(=O)N(Cc1cscn1)c1ccccc1`: the “Percent Effect” value was found to be 1.643%. On the same count and under the same terms, the result for `CS(=O)(=O)CCSc1nnc(Cc2ccccc2F)o1` reads -5.789%. Regarding `Cc1cc(C(=O)N2CCc3nnc(N)cc3C2)c(C)n1-c1cccnc1`, the “Percent Effect” value (10 mM as filed; unlikely as a test dose) was -13.69% and -18.44% and -9.069%. The same measure, in the same setting: with `COc1ccc2cc(C3CN(C(=O)N(C)C)CCO3)ccc2c1` (configuration not stated) the figure was 102.8% and 105.3% and 102%.
